According to the supplement of paper PMC6555819:

tested on: LXRb homodimer (NR concentration 270 nM); assay: PBM binding z-score (relative to random genomic background probes); higher = stronger binding; sequences stand for … in GC…GCGATTGACAGCGTAGAATGAAGG
Procedure, shortened: (§1)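 Binding z-scores were set against random background probes. The data came from custom Agilent 4×180K protein-binding microarrays carrying double-stranded probes with 34-nt variable regions, incubated 1 h with ligand-free nuclear receptor dimers. Partner-specific antibodies detected binding, and scanned fluorescence was regression-normalized.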

Row | Sequence | PBM binding z-score
1 | CCGACTGGGCCAAGGTCATTGATCAGTCAAAGCA | -1.02
2 | CAAACTAGGTCACGCAAGGTCAAAGTCGAATGAC | 1.72
3 | GCTGCTACGTCAGGTTGGTCAGCTAACGGGTACG | -0.619
4 | TCTCGGAGGACAAGAAAGGTCAGAGCTCGACATC | -0.275
5 | ACAATGAGGTTATACGTAGATCAGGGAAGAAAGT | 0.813
6 | GCGACTGGGGCAAAGCAGGTGACCATAAGGTTGG | -1.48
7 | ACCGAAAGGTCGAGGTGAGTATAGAGAAAGGGAA | 0.235
8 | ATACCAAGGCGATCGTGAGGTCGTTGATACTAAC | -0.375
9 | TCAGACAGGTGAAGGTAACTCACGTACGCAGTCG | -0.343
10 | TCATATAAGTAAAGGTGAAAGTCGAACGATATGA | -0.205
11 | CGAACTAGGTTATCCAGGACAGTGAATACATTGA | -0.168
12 | GGAACGAGGGCAAGTTGATAGCCGAGTTTGATGG | -0.62
13 | CGAATTAGGTCATCCAGGACAGTGAATACATTGA | 0.231
14 | TGAATGAGGTTATAAGATCAGGGGACGTTGCAAA | 0.309
15 | ATATGTAGGTTAGCGGGTCATTCAGTTTGCGCAT | 0.826
16 | GCTTACGGGTCAAAGGTTATAGCGTGAATAGAAT | 0.387
17 | CAGCCTAGGTCAGGTCCAGTATAGGAGGAACGTT | -1.03
18 | ACTATAAGTTGACTTAGGGCAACCGATACGACGC | 0.348
19 | ATCTTTAGGTAAAGATAGTTCAGTGAATGCAAAT | 0.495
20 | TCTGATAGGTCAACGATGGTCAGCTAATCTGCTA | 0.737

Row | Sequence | PBM binding z-score
21 | TAGCCTAGGTCATGCGGGCCAGTTTAGTGTCGGC | -0.269
22 | GCGACTGGGGCAAAGCAGCTTACCATAAGGTTGG | -1.09
23 | ATCGAAAGGTGGTGAGGTGAGTATACAGAAAGGC | 0.161
24 | CATGCTAGGTCAATGGTCAGCTAAAGCAGCTCGC | 0.174
25 | TCTCGGAGGACACGAAAGGCCAGAGCTCGACATC | -1.2
26 | AGAACGAGGTCAATGAGTTGATAGCACGGGTGGC | 1.3
27 | CCTTACGGGTCACGAGGTTCTAGCACGACGAGCG | 0.0881
28 | CTCGAAAGGTCGGTTCAGGTGAGTATACGGATAA | 0.00585
29 | CCTACTGGGCCATTTAGAGGTCATTGATCATATG | 0.803
30 | CGTCCAAGGACAGAGAGGTCAGTGAATGCCGAGT | -0.627
31 | ACAGACAGGTGAGTGAAGGTAAATCAGCTGGACG | -0.427
32 | CGTCCAAGGTGAAAGGTCAGTGAAGAGATGACGG | -0.321
33 | CAAACTAGGTCACAGAGGTCATAGTCCGTGCGTA | 1.6
34 | TAGCCTAGGTCATGGGTCAGTATACCACGCGAAC | 0.339
35 | AACTCTAGGTAAGACTCAGTTCAGTGAAGAACGC | -0.311
36 | TTAATGAGGTTATAAGATCAGGGAACGTTGCAAA | 0.291
37 | CGAACGAGGGCATGAGTTGATAGAAAATGCCGAT | -0.832
38 | CAAACTAGGTCACGAAAGCTCAAAGTCGAATGAC | 0.287
39 | CAAACTAGGTCACTGAGGTCAAAGTCCGTGCGTA | 1.56
40 | CCTTACGGGTCACGAGGTTTTAGCACGACGAGCG | -0.145

tested on: PPARa:RXRa (NR concentration 270 nM, RXRa partner concentration 90 nM); assay: as above
Procedure, shortened: as §1

Row | Sequence | PBM binding z-score
41 | CCGACTGGGCCAAGGTCATTGATCAGTCAAAGCA | 3.83
42 | CAAACTAGGTCACGCAAGGTCAAAGTCGAATGAC | 6.75
43 | GCTGCTACGTCAGGTTGGTCAGCTAACGGGTACG | -0.713
44 | TCTCGGAGGACAAGAAAGGTCAGAGCTCGACATC | 3.37
45 | ACAATGAGGTTATACGTAGATCAGGGAAGAAAGT | 2.93
46 | GCGACTGGGGCAAAGCAGGTGACCATAAGGTTGG | 1.09
47 | ACCGAAAGGTCGAGGTGAGTATAGAGAAAGGGAA | 4.71
48 | ATACCAAGGCGATCGTGAGGTCGTTGATACTAAC | 0.703
49 | TCAGACAGGTGAAGGTAACTCACGTACGCAGTCG | 1.2
50 | TCATATAAGTAAAGGTGAAAGTCGAACGATATGA | 2.77
51 | CGAACTAGGTTATCCAGGACAGTGAATACATTGA | 2.31
52 | GGAACGAGGGCAAGTTGATAGCCGAGTTTGATGG | 1.94
53 | CGAATTAGGTCATCCAGGACAGTGAATACATTGA | 5.11
54 | TGAATGAGGTTATAAGATCAGGGGACGTTGCAAA | 2.73
55 | ATATGTAGGTTAGCGGGTCATTCAGTTTGCGCAT | 4.33
56 | GCTTACGGGTCAAAGGTTATAGCGTGAATAGAAT | 6.97
57 | CAGCCTAGGTCAGGTCCAGTATAGGAGGAACGTT | 1.24
58 | ACTATAAGTTGACTTAGGGCAACCGATACGACGC | 0.427
59 | ATCTTTAGGTAAAGATAGTTCAGTGAATGCAAAT | 0.508
60 | TCTGATAGGTCAACGATGGTCAGCTAATCTGCTA | 4.76

Row | Sequence | PBM binding z-score
61 | TAGCCTAGGTCATGCGGGCCAGTTTAGTGTCGGC | 3.27
62 | GCGACTGGGGCAAAGCAGCTTACCATAAGGTTGG | 0.229
63 | ATCGAAAGGTGGTGAGGTGAGTATACAGAAAGGC | 0.744
64 | CATGCTAGGTCAATGGTCAGCTAAAGCAGCTCGC | 3.04
65 | TCTCGGAGGACACGAAAGGCCAGAGCTCGACATC | 0.0543
66 | AGAACGAGGTCAATGAGTTGATAGCACGGGTGGC | 5.6
67 | CCTTACGGGTCACGAGGTTCTAGCACGACGAGCG | 5.66
68 | CTCGAAAGGTCGGTTCAGGTGAGTATACGGATAA | 2.86
69 | CCTACTGGGCCATTTAGAGGTCATTGATCATATG | 3.78
70 | CGTCCAAGGACAGAGAGGTCAGTGAATGCCGAGT | 2.13
71 | ACAGACAGGTGAGTGAAGGTAAATCAGCTGGACG | -0.1
72 | CGTCCAAGGTGAAAGGTCAGTGAAGAGATGACGG | 6.01
73 | CAAACTAGGTCACAGAGGTCATAGTCCGTGCGTA | 6.22
74 | TAGCCTAGGTCATGGGTCAGTATACCACGCGAAC | 4.77
75 | AACTCTAGGTAAGACTCAGTTCAGTGAAGAACGC | 0.00216
76 | TTAATGAGGTTATAAGATCAGGGAACGTTGCAAA | 3.04
77 | CGAACGAGGGCATGAGTTGATAGAAAATGCCGAT | 1.58
78 | CAAACTAGGTCACGAAAGCTCAAAGTCGAATGAC | 5.46
79 | CAAACTAGGTCACTGAGGTCAAAGTCCGTGCGTA | 6.2
80 | CCTTACGGGTCACGAGGTTTTAGCACGACGAGCG | 5.72
